Measurements reported in PubChem BioAssay AID1053188 (Broad Institute, 2014).
The whole screen tested about 83,000 compounds, of which about 780 (0.94%) were called active.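 The calls were made as follows: active = mean inhibition of at least 50% with a set share of replicates also reaching that level; inconclusive = no clear call, values can overlap the other calls; inactive = the rest.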 For the sample, actives were picked, then their nearest neighbours and some compounds at random.

experiment: CD40 pathway blockade in BL2 B cells – cell-based, luciferase reporter, single point, primary screen (AID 1053188); conditions: BL2 NF-kB luciferase reporter, CD40L-induced, 4 h, hits give high values; at 10 µM unless noted;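 also: 0% = neutral control wells and 100% = IKK inhibitor VII at 50 µM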

Row | Compound | inhibition
1 | O=C(COC(=O)c1ccncc1)Nc1ccc2c(c1)OCO2 | -1.31% (inactive)
2 | CCN1CCN(c2ccc(S(=O)(=O)N3CCCCC3)cc2NC(=O)c2cccc(NC(C)=O)c2)CC1 | 1.54% (inactive)
3 | COc1ccc(C(=O)COC(=O)c2nn(C)c(=O)c3ccccc23)c(OC)c1 | 4.47% (inactive)
4 | N#C[C@H]1[C@H](c2ccc(C#Cc3ccc(F)cc3)cc2)[C@@H](CO)N1C(=O)C1CCCC1 | 58.9% (active)
5 | COc1ccc(NC(=O)Nc2ccc3c(c2)C(=O)N([C@@H](C)CO)C[C@H](C)[C@H](CN(C)Cc2ccc(C(F)(F)F)cc2)OCCCC[C@H](C)O3)cc1 | 8.72% (inactive)
6 | COc1ccc(C#Cc2ccc([C@@H]3[C@@H](CO)N4CCCCN(C(=O)c5ccncc5)C[C@@H]34)cc2)cc1 | -18.8% [at 25 µM] (inactive)
7 | O=C(NC1CC1)c1ccc(-c2ccccc2)cc1 | -88.4% (inactive)
8 | COc1ccc(S(=O)(=O)NCCc2c[nH]c3ccccc23)cc1OC | 6.21% (inactive)
9 | COc1ccc(NC(=O)c2cc3nc(-c4ccccc4)cc(C)n3n2)cc1OC | -3.33% (inactive)
10 | COc1ccc2c(c1)c1ncn(Cc3ccccn3)c(=O)c1n2C | 56.2% (active)
11 | CCOC(=O)c1ccc[n+](CC(=O)Nc2ccccc2OC(F)F)c1 | -5.94% (inactive)
12 | Cc1onc(-c2ccccc2)c1-c1nnc(COC(=O)c2ccc(N(C)C)cc2)o1 | 27.4% (inactive)
13 | O=C([C@@H]1[C@@H](CO)[C@@H]2Cn3c(ccc(C4=CCCCC4)c3=O)[C@H]1N2Cc1nccs1)N1CCCCC1 | -4.97% [at 25 µM] (inactive)
14 | COc1ccc2c(c1)c(=Cc1ccc(N(C)C)cc1)c1cc(-c3ccccc3)[n+](C)n12 | 104% (active)
15 | Cc1noc(C)c1S(=O)(=O)Nc1ccc2c(c1)C(=O)N([C@@H](C)CO)C[C@H](C)[C@@H](CN(C)C(=O)Nc1cccc3ccccc13)OCCCC[C@H](C)O2 | 48% [at 25 µM] (active)
16 | C[C@@H]1C(=O)N[C@H](c2ccc3c(c2)OCO3)CC=CC[C@H](C)Oc2ccccc2C(=O)N1C (mixture of isomers) | 3.83% [at 25 µM] (inactive)
17 | CC1CCCC(NC(=O)c2cc(S(=O)(=O)N3CCCCC3)ccc2Cl)C1C (configuration not stated) | 6.89% (inactive)
18 | CN(CCOc1ccccc1)C(=O)c1cc(-c2ccco2)nc2ccccc12 | 9.58% (inactive)
19 | CCC(=O)N1[C@@H](CO)[C@@H](c2ccc(C3=CCCC3)cc2)C12CN(C(=O)COC)C2 | -9.07% [at 25 µM] (inactive)
20 | NC(N)=N/N=C/c1ccc(OCc2ccc(Cl)cc2Cl)cc1 | 83.8% (active)
21 | Cc1cc2ccccc2n1CCC(=O)O | 4.73% (inactive)
22 | COc1ccc2c3c(n(C)c2c1)[C@H](CO)N(C(C)=O)CC31CN(Cc2ccc(Cl)cc2)C1 | 68% [at 25 µM] (active)
23 | Cc1ccc(NC(=O)c2ccco2)cc1 | -36.5% (inactive)
24 | COc1cccc(NC(=O)CN(C)CC(=O)Nc2ccc3c(c2)CCC3)c1 | 8.15% (inactive)
25 | CC(=O)Nc1ccc(-c2csc(NC(=O)Nc3ccccc3)n2)cc1 | -27.4% (inactive)
26 | O=[N+]([O-])c1cccc(C2=NCCS2)c1 | 9.1% (inactive)

Row | Compound | inhibition
27 | NC(c1csc(NC(=O)Nc2cccc(C(F)(F)F)c2)n1)C1CCCCC1 (configuration not stated) | 76.7% (active)
28 | O=C(Nc1ccc2c(c1)OCCO2)C1CCCC1 | 97.3% (active)
29 | Cn1cnc(S(=O)(=O)N2CCCCN3[C@@H](CO)[C@@H](c4ccc(C#CC5CCCC5)cc4)[C@@H]3C2)c1 | 2.82% [at 25 µM] (inactive)
30 | COc1ccc(C(=O)Nc2ccccc2C(=O)N/N=C/c2ccccc2OC)cc1 | 53.7% (active)
31 | CSCCC(NC(=O)c1ccco1)C(=O)NCCc1ccc(F)cc1 (configuration not stated) | 0.567% (inactive)
32 | CC[C@H]1CN2CCc3cc(OC)c(OC)cc3[C@@H]2C[C@@H]1C[C@H]1NCCc2cc(OC)c(OC)cc21 | 89.6% (active)
33 | O=C1COc2c1ccc(O)c2O | 12.2% (inactive)
34 | CCCCC(=O)Nc1ccc2c(c1)OCCO2 | -54.6% (inactive)
35 | Cc1cc([N+](=O)[O-])nn1CC(=O)Nc1ccc(Cc2ccncc2)cc1 | -4.38% (inactive)
36 | O=C(Oc1ccc(-c2nc(-c3ccccn3)no2)cc1)c1ccccc1 | 49.6% (active)
37 | N/C(=N\OC(=O)c1ccc([N+](=O)[O-])cc1)c1ccccn1 | 68.1% (active)
38 | Cc1cccc(-n2c(=O)c3c(C)c(C)sc3n(CC(N)=O)c2=O)c1 | 0.549% (inactive)
39 | COc1ccccc1CNC(=O)COC(=O)CNS(=O)(=O)c1ccc(NC(C)=O)cc1 | 5.75% (inactive)
40 | O=C(NCCCN1CCCC1=O)c1ccc(S(=O)(=O)Nc2ccccc2)cc1 | 4.15% (inactive)
41 | CCc1nnc(NC(=O)c2cccc(S(=O)(=O)N(C)c3ccc(OC)cc3)c2)s1 | 2.59% (inactive)
42 | Cc1cc(C(=O)Cn2cnc3cc([N+](=O)[O-])ccc3c2=O)c(C)n1CC1CCCO1 (configuration not stated) | 0.959% (inactive)
43 | O=C1COc2ccc(C(=O)COC(=O)c3ccccc3Cl)cc2N1 | -59.8% (inactive)
44 | Cc1ccc(/C([O-])=C(/C(=S)NCc2ccco2)[n+]2ccccc2)cc1[N+](=O)[O-] | 4.58% (inactive)
45 | COc1ccc(C(=O)Nc2cc(C)ccc2NC(=O)COc2ccccc2)cc1 | -29.7% (inactive)
46 | O=C(Nc1ccc(N2CCOCC2)cc1)c1cccc(S(=O)(=O)N2CCOCC2)c1 | 14.5% (inactive)
47 | C[C@@H]1CC=CC[C@@H](c2ccccc2)NC(=O)[C@H](C)N(C)C(=O)c2ccccc2O1 (mixture of isomers) | 8.95% [at 25 µM] (inactive)
48 | N#C[C@@H]1N[C@H](CO)[C@@H]1c1ccc(/C=C/c2ccccc2)cc1 | -33.7% [at 25 µM] (inactive)
49 | CS(=O)(=O)Nc1ccc2c(c1)[C@H]1C[C@@H](CC(=O)NCCc3ccccc3)O[C@@H](CO)[C@H]1O2 | -1.64% [at 25 µM] (inactive)
50 | C[C@H]1CN([C@@H](C)CO)C(=O)c2cc(C#CC3(O)CCCC3)cnc2O[C@@H]1CN(C)C(=O)Cc1ccccc1 | -19.3% [at 25 µM] (inactive)
51 | CCC(=O)Nc1nnc(S(=O)(=O)N2CCCc3ccccc32)s1 | 5.48% (inactive)
52 | COc1ccc(-c2ccc(C3[C@@H]4CN(S(=O)(=O)c5cn(C)cn5)C[C@H]3N4)cc2)cc1 (some centres not stated) | -4.84% (inactive)
